From PubChem BioAssay AID493073 (Broad Institute, 2011)
Hit rate of the full screen: of about 1,200 compounds, about 810 (68%) were called active. How the calls were made is not given here. So high a share suggests a set chosen from earlier hits. These entries were drawn from the full list. Entries with a potency or affinity are not part of this list.

experiment: reducers of TRPM1 reporter luminescence, concentration series – cell-based, SK-MEL-5, cherry-picked, set 3, MITF inhibitor project, dose response (AID 493073); conditions: SK-MEL-5 TRPM1 promoter luciferase, 24 h; series mostly up to 35 µM

outcome, inactive:
Cc1nn(C)cc1/C=C/C(=O)c1cccs1
Cc1nc2cc(NC(=O)Nc3cccc([N+](=O)[O-])c3)ccc2n1C
C/C(=N/Nc1nc(C)c(C)s1)c1cccc([N+](=O)[O-])c1
C/C(=N/N=C(/C)c1cccs1)c1cccs1
CCCN1C(=O)c2ccc(C(=O)Nc3cc(C)ccc3O)cc2C1=O
CC1Cc2cc(-c3csc(N)n3)ccc2O1 (configuration not stated)
COc1ccc(Nc2oc(-c3ccc(OC)cc3)nc2C#N)cc1
CC(=O)Nc1ccc2c(c1)ncn2-c1ccccc1
O=C1c2ccccc2CN1c1ccccc1
N#Cc1cnc2sc3ccccc3n2c1=N
CC1(C)CC(=O)c2cnc(N3CCc4ccccc43)nc2C1
O=C(NCCSc1ccccc1)c1ccccc1F
COc1ccc(-c2nc3n(c2C)Cc2ccccc2-3)cc1
COc1ccc(-c2cc(-c3ccccc3O)[nH]n2)cc1OC
COc1ccc(C(=O)Nc2nc3ccc(OC)cc3s2)cc1
CCOC(=O)c1ccc(NC(=O)CC2SCCNC2=O)cc1 (configuration not stated)
CCOC(=O)c1ccc(NC(=O)c2ccnn2C)cc1
Cc1ccc(NC(=O)c2ccc(OCC3CCCO3)cc2)c(C)c1 (configuration not stated)
CCCOc1ccc(C(=O)Nc2ccc3c(c2)OCCO3)cc1
COc1cc(/C=N/N=C(N)N)ccc1OCc1ccc(Cl)cc1
Cc1ccc2nc(-c3ccncc3)[nH]c2c1
CC(=O)N/C(N)=N/c1nc(=O)c2ccccc2s1
COc1ccc(/C=N/NC(=O)Cc2cccs2)cc1
CCOc1ccc(N(CC(=O)Nc2ccc(OC)cc2)S(C)(=O)=O)cc1
COc1ccc(NC(=O)c2scc(S(=O)(=O)C(C)C)c2N)cc1
CCSc1nc2c(cnn2-c2ccccc2)c(=O)n1N
Nc1c(-c2ccc(Cl)cc2)nnn1-c1ccccc1
CCn1nccc1C(=O)Nc1ccc(C)c(C)c1
O=C(CCNc1ccccc1)c1ccc2c(c1)OCO2
O=C(Cn1cnc2ccccc2c1=O)Nc1ccc2c(c1)OCCO2
C=CCn1cccc(C(=O)Nc2ccc(C)c(Cl)c2)c1=O
Cc1cccc(N(O)C(=O)Nc2cccc(Cl)c2)c1
O=C(Nc1ccc(F)c(Cl)c1)c1ccc2c(c1)OCO2
CC(O)CNC(=O)C1CCN(Cc2ccc(OCc3ccccc3)cc2)CC1 (configuration not stated)
Nc1nc2ccccc2n1/N=C/c1ccc(-c2ccccc2)o1
Cc1c(/C=C/C(=O)c2ccc(Cl)s2)cnn1C
CCCCOC(=O)Nc1ccc2c(C)cc(=O)oc2c1
Cc1ccc(NC(=O)c2cc(-c3cccs3)on2)cc1
Cc1ccc2nc(N(CCCN(C)C)C(=O)c3ccc4c(c3)CCCC4)sc2c1
Cc1cc(C)c2sc(N(CCCN(C)C)C(=O)COc3ccc(Cl)cc3)nc2c1
CC(=O)N/C(N)=N/c1nc2cc(C)ccc2o1
CCOC(=O)c1cn2nc(Oc3ccccc3)ccc2n1
Cc1cn(CCC(=O)Nc2ccccc2N2CCOCC2)c2ccccc12
Clc1c(-c2ccccc2)nc2ccccn12
C=CCNC(=O)Cn1nnc(-c2ccc(-c3ccc(OC)cc3)cc2)n1
CCOC(=O)CSc1nc2cc(OCC)ccc2cc1C#N
O=C(Cn1cnc2c(oc3ccccc32)c1=O)c1ccccc1
c1ccc(Cc2cc(-c3ccccc3)on2)cc1
O=[N+]([O-])c1c(NCCCO)cc(Sc2ccc(Cl)cc2)c2nonc12
CC1CC2(C)Oc3ccccc3CC2C(C)C1CNCCCN(C)C (configuration not stated)
O=[N+]([O-])c1cccc(/C=N/Nc2ncc(Br)cn2)c1
Cc1cc(C)c2c(N)c(C(=O)N/N=C/c3cccnc3)sc2n1
Cc1ccc(NC(=O)c2cc3cccc([N+](=O)[O-])c3[nH]2)cc1
O=C(CC(=O)c1ccccc1)Nc1ccccn1
N/C(CS(=O)(=O)c1ccccn1)=N\OC(=O)c1ccccc1Cl
COc1ccc(NC(=O)c2cc3ccccc3[nH]2)cc1
COC(=O)[C@@H](C)NC(=O)c1ccc2oc(CCc3ccccc3)nc2c1
